Laboratory results as given in PubChem BioAssay AID1159580 (chemical genetic matrix, 2015).
Hit rate of the full screen: of about 5,500 compounds, about 2,000 (36%) were called active. Inconclusive results (about 18%) are left out. Rule as the data show it: active = normalized growth mostly below about 0.91 (no sharp cut-off); inconclusive = no clear call, values can overlap the other calls; inactive = mostly above about 0.92. The list shows a part of the results.

Experiment: chemical genetic growth profiling, strain panel (AID 1159580);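 also: tested at 20 µM; growth read once vehicle control cultures reached saturation at 30 °C; 1 = growth at the plate median or of vehicle wells; lower values mean less growth of the strain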
Details: growth OD

Measured: normalized growth

O=C(/C=C(\O)c1ccccc1)c1ccccc1O
active: S. cerevisiae deletion strains, locus YAL021C, strain ccr4, stronger effect = lower value 0.843 | S. cerevisiae deletion strains, locus YAL026C, strain drs2, stronger effect = lower value 0.775 | S. cerevisiae deletion strains, locus YAL030W, strain snc1, stronger effect = lower value 0.827 | S. cerevisiae deletion strains, locus YBL061C, strain skt5, stronger effect = lower value 0.776 | S. cerevisiae deletion strains, locus YBR009C, strain hhf1, stronger effect = lower value 0.667 | S. cerevisiae deletion strains, locus YBR023C, strain chs3, stronger effect = lower value 0.778 | S. cerevisiae deletion strains, locus YBR171W, strain sec66, stronger effect = lower value 0.807 | S. cerevisiae deletion strains, locus YBR229C, strain ROT2, stronger effect = lower value 0.778 | S. cerevisiae deletion strains, locus YBR231C, strain swc5, stronger effect = lower value 0.65 | S. cerevisiae deletion strains, locus YBR279W, strain paf1, stronger effect = lower value 0.865 | S. cerevisiae deletion strains, locus YCL011C, strain gbp2, stronger effect = lower value 0.681 | S. cerevisiae deletion strains, locus YCL016C, strain dcc1, stronger effect = lower value 0.836 | S. cerevisiae deletion strains, locus YCL029C, strain bik1, stronger effect = lower value 0.593 | S. cerevisiae deletion strains, locus YCL061C, strain MRC1, stronger effect = lower value 0.812 | S. cerevisiae deletion strains, locus YCL069W, strain vba3, stronger effect = lower value 0.843 | S. cerevisiae deletion strains, locus YCR088W, strain abp1, stronger effect = lower value 0.877 | S. cerevisiae deletion strains, locus YDL035C, strain GPR1, stronger effect = lower value 0.791 | S. cerevisiae deletion strains, locus YDL040C, strain nat1, stronger effect = lower value 0.918 | S. cerevisiae deletion strains, locus YDL074C, strain BRE1, stronger effect = lower value 0.28 | S. cerevisiae deletion strains, locus YDL101C, strain DUN1, stronger effect = lower value 0.595 | S. cerevisiae deletion strains, locus YDL134C, strain PPH21, stronger effect = lower value 0.827 | S. cerevisiae deletion strains, locus YDL185W, strain tfp1, stronger effect = lower value 0.817 | S. cerevisiae deletion strains, locus YDL192W, strain arf1, stronger effect = lower value 0.776 | S. cerevisiae deletion strains, locus YDR001C, strain nth1, stronger effect = lower value 0.903 | S. cerevisiae deletion strains, locus YDR069C, strain doa4, stronger effect = lower value 0.701 | S. cerevisiae deletion strains, locus YDR101C, strain arx1, stronger effect = lower value 0.665 | S. cerevisiae deletion strains, locus YDR137W, strain rgp1, stronger effect = lower value 0.402 | S. cerevisiae deletion strains, locus YDR159W, strain sac3, stronger effect = lower value 0.682 | S. cerevisiae deletion strains, locus YDR162C, strain NBP2, stronger effect = lower value 0.794 | S. cerevisiae deletion strains, locus YDR297W, strain sur2, stronger effect = lower value 0.856 | S. cerevisiae deletion strains, locus YDR318W, strain mcm21, stronger effect = lower value 0.844 | S. cerevisiae deletion strains, locus YDR334W, strain swr1, stronger effect = lower value 0.687 | S. cerevisiae deletion strains, locus YDR335W, strain msn5, stronger effect = lower value 0.857 | S. cerevisiae deletion strains, locus YDR388W, stronger effect = lower value 0.736 | S. cerevisiae deletion strains, locus YDR392W, strain spt3, stronger effect = lower value 0.71 | S. cerevisiae deletion strains, locus YDR502C, strain sam2, stronger effect = lower value 0.845 | S. cerevisiae deletion strains, locus YEL003W, strain gim4, stronger effect = lower value 0.709 | S. cerevisiae deletion strains, locus YEL037C, strain rad23, stronger effect = lower value 0.868 | S. cerevisiae deletion strains, locus YEL061C, strain CIN8 (second series), stronger effect = lower value 0.903 | S. cerevisiae deletion strains, locus YEL061C, strain CIN8, stronger effect = lower value 0.826 | S. cerevisiae deletion strains, locus YER015W, strain faa2, stronger effect = lower value 0.685 | S. cerevisiae deletion strains, locus YER016W, strain bim1, stronger effect = lower value 0.88 | S. cerevisiae deletion strains, locus YER110C, stronger effect = lower value 0.787 | S. cerevisiae deletion strains, locus YER111C, strain swi4, stronger effect = lower value 0.871 | S. cerevisiae deletion strains, locus YER155C, strain BEM2 (second series), stronger effect = lower value 0.755 | S. cerevisiae deletion strains, locus YER155C, strain BEM2, stronger effect = lower value 0.413 | S. cerevisiae deletion strains, locus YER167W, strain BCK2, stronger effect = lower value 0.554 | S. cerevisiae deletion strains, locus YFR010W, strain ubp6, stronger effect = lower value 0.766 | S. cerevisiae deletion strains, locus YGL086W, strain mad1, stronger effect = lower value 0.794 | S. cerevisiae deletion strains, locus YGL167C, strain pmr1, stronger effect = lower value 0.895 | S. cerevisiae deletion strains, locus YGL173C, strain kem1, stronger effect = lower value 0.779 | S. cerevisiae deletion strains, locus YGL227W, strain vid30, stronger effect = lower value 0.906 | S. cerevisiae deletion strains, locus YGL240W, strain doc1, stronger effect = lower value 0.758 | S. cerevisiae deletion strains, locus YGL248W, strain PDE1, stronger effect = lower value 0.491 | S. cerevisiae deletion strains, locus YGL253W, strain hxk2, stronger effect = lower value 0.543 | S. cerevisiae deletion strains, locus YGR135W, strain pre9, stronger effect = lower value 0.836 | S. cerevisiae deletion strains, locus YHR027C, strain rpn1, stronger effect = lower value 0.637 | S. cerevisiae deletion strains, locus YHR030C, strain SLT2, stronger effect = lower value 0.854 | S. cerevisiae deletion strains, locus YHR079C, strain IRE1 (second series), stronger effect = lower value 0.554 | S. cerevisiae deletion strains, locus YHR129C, strain ARP1, stronger effect = lower value 0.527 | S. cerevisiae deletion strains, locus YHR142W, strain chs7, stronger effect = lower value 0.648 | S. cerevisiae deletion strains, locus YHR200W, strain rpn10, stronger effect = lower value 0.863 | S. cerevisiae deletion strains, locus YIL066C, strain RNR3, stronger effect = lower value 0.696 | S. cerevisiae deletion strains, locus YIL073C, strain SPO22, stronger effect = lower value 0.301 | S. cerevisiae deletion strains, locus YIR030C, strain dcg1, stronger effect = lower value 0.592 | S. cerevisiae deletion strains, locus YJL092W, strain hpr5, stronger effect = lower value 0.87 | S. cerevisiae deletion strains, locus YJL095W, strain BCK1 (second series), stronger effect = lower value 0.741 | S. cerevisiae deletion strains, locus YJL095W, strain BCK1, stronger effect = lower value 0.254 | S. cerevisiae deletion strains, locus YJL129C, strain trk1, stronger effect = lower value 0.741 | S. cerevisiae deletion strains, locus YJL134W, strain LCB3, stronger effect = lower value 0.908 | S. cerevisiae deletion strains, locus YJL154C, strain vps35, stronger effect = lower value 0.918 | S. cerevisiae deletion strains, locus YJL164C, strain tpk1, stronger effect = lower value 0.695 | S. cerevisiae deletion strains, locus YJL166W, strain qcr8, stronger effect = lower value 0.546 | S. cerevisiae deletion strains, locus YJL187C, strain SWE1 (second series), stronger effect = lower value 0.456 | S. cerevisiae deletion strains, locus YJL187C, strain SWE1, stronger effect = lower value 0.785 | S. cerevisiae deletion strains, locus YKL009W, strain mrt4, stronger effect = lower value 0.78 | S. cerevisiae deletion strains, locus YKL160W, strain elf1, stronger effect = lower value 0.823 | S. cerevisiae deletion strains, locus YKL190W, strain CNB1, stronger effect = lower value 0.902 | S. cerevisiae deletion strains, locus YKR001C, strain vps1, stronger effect = lower value 0.73 | S. cerevisiae deletion strains, locus YKR026C, strain gcn3, stronger effect = lower value 0.895 | S. cerevisiae deletion strains, locus YKR091W, strain srl3, stronger effect = lower value 0.904 | S. cerevisiae deletion strains, locus YLL001W, strain dnm1, stronger effect = lower value 0.769 | S. cerevisiae deletion strains, locus YLL026W, stronger effect = lower value 0.864 | S. cerevisiae deletion strains, locus YLL041C, strain sdh2, stronger effect = lower value 0.869 | S. cerevisiae deletion strains, locus YLR027C, strain aat2, stronger effect = lower value 0.685 | S. cerevisiae deletion strains, locus YLR039C, strain RIC1, stronger effect = lower value 0.137 | S. cerevisiae deletion strains, locus YLR058C, strain SHM2, stronger effect = lower value 0.442 | S. cerevisiae deletion strains, locus YLR221C, strain rsa3, stronger effect = lower value 0.601 | S. cerevisiae deletion strains, locus YLR258W, strain gsy2, stronger effect = lower value 0.818 | S. cerevisiae deletion strains, locus YLR262C, strain YPT6 (second series), stronger effect = lower value 0.391 | S. cerevisiae deletion strains, locus YLR262C, strain YPT6, stronger effect = lower value 0.463 | S. cerevisiae deletion strains, locus YLR268W, strain sec22, stronger effect = lower value 0.836 | S. cerevisiae deletion strains, locus YLR320W, strain mms22, stronger effect = lower value 0.767 | S. cerevisiae deletion strains, locus YLR342W, strain FKS1, stronger effect = lower value 0.903 | S. cerevisiae deletion strains, locus YLR357W, strain rsc2, stronger effect = lower value 0.785 | S. cerevisiae deletion strains, locus YLR370C, strain arc18, stronger effect = lower value 0.864 | S. cerevisiae deletion strains, locus YLR371W, strain rom2, stronger effect = lower value 0.801 | S. cerevisiae deletion strains, locus YLR418C, strain cdc73, stronger effect = lower value 0.64 | S. cerevisiae deletion strains, locus YML016C, strain PPZ1, stronger effect = lower value 0.633 | S. cerevisiae deletion strains, locus YML032C, strain rad52, stronger effect = lower value 0.453 | S. cerevisiae deletion strains, locus YML120C, strain ndi1, stronger effect = lower value 0.589 | S. cerevisiae deletion strains, locus YML124C, strain tub3, stronger effect = lower value 0.901 | S. cerevisiae deletion strains, locus YMR058W, strain fet3, stronger effect = lower value 0.21 | S. cerevisiae deletion strains, locus YMR129W, stronger effect = lower value 0.847 | S. cerevisiae deletion strains, locus YMR205C, strain PFK2, stronger effect = lower value 0.613 | S. cerevisiae deletion strains, locus YMR223W, strain ubp8, stronger effect = lower value 0.826 | S. cerevisiae deletion strains, locus YMR231W, strain pep5, stronger effect = lower value 0.083 | S. cerevisiae deletion strains, locus YMR307W, strain GAS1, stronger effect = lower value 0.523 | S. cerevisiae deletion strains, locus YNL071W, strain lat1, stronger effect = lower value 0.581 | S. cerevisiae deletion strains, locus YNL153C, strain GIM3, stronger effect = lower value 0.582 | S. cerevisiae deletion strains, locus YNL209W, strain ssb2, stronger effect = lower value 0.648 | S. cerevisiae deletion strains, locus YNL233W, strain BNI4, stronger effect = lower value 0.707 | S. cerevisiae deletion strains, locus YNL322C, strain KRE1 (second series), stronger effect = lower value 0.789 | S. cerevisiae deletion strains, locus YNR049C, strain mso1, stronger effect = lower value 0.892 | S. cerevisiae deletion strains, locus YNR052C, strain pop2, stronger effect = lower value 0.556 | S. cerevisiae deletion strains, locus YOL147C, strain pex11, stronger effect = lower value 0.531 | S. cerevisiae deletion strains, locus YOR001W, strain rrp6, stronger effect = lower value 0.733 | S. cerevisiae deletion strains, locus YOR069W, strain VPS5, stronger effect = lower value 0.719 | S. cerevisiae deletion strains, locus YOR070C, strain gyp1, stronger effect = lower value 0.921 | S. cerevisiae deletion strains, locus YOR083W, strain WHI5, stronger effect = lower value 0.745 | S. cerevisiae deletion strains, locus YOR106W, strain vam3, stronger effect = lower value 0.0896 | S. cerevisiae deletion strains, locus YOR144C, strain elg1, stronger effect = lower value 0.724 | S. cerevisiae deletion strains, locus YOR184W, strain ser1, stronger effect = lower value 0.703 | S. cerevisiae deletion strains, locus YOR265W, strain rbl2, stronger effect = lower value 0.849 | S. cerevisiae deletion strains, locus YOR270C, strain vph1, stronger effect = lower value 0.607 | S. cerevisiae deletion strains, locus YOR290C, strain snf2, stronger effect = lower value 0.676 | S. cerevisiae deletion strains, locus YPL051W, strain arl3, stronger effect = lower value 0.568 | S. cerevisiae deletion strains, locus YPL078C, strain atp4, stronger effect = lower value 0.795 | S. cerevisiae deletion strains, locus YPL240C, strain hsp82, stronger effect = lower value 0.78 | S. cerevisiae deletion strains, locus YPL241C, strain CIN2, stronger effect = lower value 0.928 | S. cerevisiae deletion strains, locus YPR163C, strain tif3, stronger effect = lower value 0.755 | S. cerevisiae deletion strains, locus YPR167C, strain met16, stronger effect = lower value 0.852 | S. cerevisiae deletion strains, strain wtn01, stronger effect = lower value 0.843 | S. cerevisiae strains, strain wild type, stronger effect = lower value 0.545
inactive: S. cerevisiae deletion strains, locus YBR021W, strain FUR4, stronger effect = lower value 0.939 | S. cerevisiae deletion strains, locus YDL005C, strain med2, stronger effect = lower value 0.941 | S. cerevisiae deletion strains, locus YDR195W, strain ref2 1.06 | S. cerevisiae deletion strains, locus YGL078C, strain dbp3, stronger effect = lower value 0.986 | S. cerevisiae deletion strains, locus YGR078C, strain PAC10, stronger effect = lower value 0.914 | S. cerevisiae deletion strains, locus YGR252W, strain gcn5, stronger effect = lower value 0.872 | S. cerevisiae deletion strains, locus YHR013C, strain ard1, stronger effect = lower value 0.865 | S. cerevisiae deletion strains, locus YHR094C, strain hxt1, stronger effect = lower value 0.935 | S. cerevisiae deletion strains, locus YIL125W, strain kgd1, stronger effect = lower value 0.98 | S. cerevisiae deletion strains, locus YJL115W, strain asf1, stronger effect = lower value 0.94 | S. cerevisiae deletion strains, locus YJL168C, strain set2, stronger effect = lower value 0.958 | S. cerevisiae deletion strains, locus YKL068W, stronger effect = lower value 0.969 | S. cerevisiae deletion strains, locus YKL085W, strain MDH1 (second series), stronger effect = lower value 0.963 | S. cerevisiae deletion strains, locus YKL085W, strain MDH1, stronger effect = lower value 0.963 | S. cerevisiae deletion strains, locus YLR102C, strain apc9, stronger effect = lower value 0.997 | S. cerevisiae deletion strains, locus YLR342W, strain FKS1 (second series), stronger effect = lower value 0.849 | S. cerevisiae deletion strains, locus YLR384C, strain iki3, stronger effect = lower value 0.92 | S. cerevisiae deletion strains, locus YMR078C, strain ctf18, stronger effect = lower value 0.948 | S. cerevisiae deletion strains, locus YMR125W, strain sto1, stronger effect = lower value 0.991 | S. cerevisiae deletion strains, locus YNL067W, strain RPL9B, stronger effect = lower value 0.929 | S. cerevisiae deletion strains, locus YNL128W, strain TEP1, stronger effect = lower value 0.855 | S. cerevisiae deletion strains, locus YNL248C, strain rpa49, stronger effect = lower value 0.91 | S. cerevisiae deletion strains, locus YNL250W, strain rad50, stronger effect = lower value 0.97 | S. cerevisiae deletion strains, locus YNL271C, strain bni1, stronger effect = lower value 0.951 | S. cerevisiae deletion strains, locus YNL298W, strain CLA4, stronger effect = lower value 0.926 | S. cerevisiae deletion strains, locus YNL307C, strain MCK1, stronger effect = lower value 0.928 | S. cerevisiae deletion strains, locus YOL012C, strain htz1 0.3 | S. cerevisiae deletion strains, locus YOR061W, strain CKA2, stronger effect = lower value 0.93 | S. cerevisiae deletion strains, locus YOR080W, strain dia2, stronger effect = lower value 0.929 | S. cerevisiae deletion strains, locus YOR136W, strain idh2, stronger effect = lower value 0.939 | S. cerevisiae deletion strains, locus YOR316C, strain cot1, stronger effect = lower value 0.941 | S. cerevisiae deletion strains, locus YPL106C, strain sse1, stronger effect = lower value 0.933 | S. cerevisiae deletion strains, locus YPR119W, strain clb2, stronger effect = lower value 0.951 | S. cerevisiae deletion strains, locus YPR141C, strain kar3, stronger effect = lower value 0.967
